# Reference: PubChem BioAssay (NCI)
# This is part of a sample that, as a whole, favours compounds with a hit. Of some 83,000 tested, about 20% had one in any assay.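 Single-concentration screen, 48 h exposure, 96-well plates. Endpoint: percent growth. Below 10 = active.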 A number with no mark means an inactive call. Calls of active or inactive are those of the source.
# Tests used:
# Test in all cases: NCI-60 one-dose screen, 48 h (100 = growth as untreated, 0 = no growth, -100 = all killed)
# Settings in all cases: 10 µM unless noted
# SK-MEL-2 melanoma = tested on: SK-MEL-2 melanoma
# EKVX NSCLC = tested on: EKVX NSCLC
# SN12C renal = tested on: SN12C renal
# UO-31 renal = tested on: UO-31 renal
# TK-10 renal = tested on: TK-10 renal
# ACHN renal = tested on: ACHN renal
# CAKI-1 renal = tested on: CAKI-1 renal
# A498 renal = tested on: A498 renal
# CCRF-CEM leukemia = tested on: CCRF-CEM leukemia
# MOLT-4 leukemia = tested on: MOLT-4 leukemia
# SR leukemia = tested on: SR leukemia
# RPMI-8226 leukemia = tested on: RPMI-8226 leukemia
# OVCAR-8 ovarian = tested on: OVCAR-8 ovarian
# OVCAR-5 ovarian = tested on: OVCAR-5 ovarian
# OVCAR-4 ovarian = tested on: OVCAR-4 ovarian
# SK-OV-3 ovarian = tested on: SK-OV-3 ovarian
# IGROV1 ovarian = tested on: IGROV1 ovarian
# OVCAR-3 ovarian = tested on: OVCAR-3 ovarian
# HS 578T breast = tested on: HS 578T breast
# NCI/ADR-RES ovarian = tested on: NCI/ADR-RES ovarian
Structure (SMILES),growth (SK-MEL-2 melanoma),growth (EKVX NSCLC),growth (SN12C renal),growth (UO-31 renal),growth (TK-10 renal),growth (ACHN renal),growth (CAKI-1 renal),growth (A498 renal),growth (CCRF-CEM leukemia),growth (MOLT-4 leukemia),growth (SR leukemia),growth (RPMI-8226 leukemia),growth (OVCAR-8 ovarian),growth (OVCAR-5 ovarian),growth (OVCAR-4 ovarian),growth (SK-OV-3 ovarian),growth (IGROV1 ovarian),growth (OVCAR-3 ovarian),growth (HS 578T breast),growth (NCI/ADR-RES ovarian)
CN(C)S(=O)(=O)c1ccc(-c2nc(C(Cl)Cl)nc3cc(-c4ccc(F)cc4)nn23)cc1,9.25% (active),22.7%,24.3%,44.3%,29.5%,5.28% (active),3.68% (active),49.7%,21.7%,3.19% (active),8.24% (active),7.75% (active),2.7% (active),18.3%,21.1%,0.219% (active),0.61% (active),8.15% (active),20.3%,3.66% (active)
O=C(CSc1nc2ccccc2c(=O)n1-c1ccccc1)N/N=C/c1ccc(Oc2ccc(Cl)cc2)cc1,86.9%,59%,26.9%,81.2%,104%,74.5%,59.2%,65.7%,50.4%,58.7%,70.3%,73.3%,59.2%,81.5%,73.7%,83.2%,49.1%,111%,58.9%,52.7%
Cc1ccc(C(=O)Nc2ccc(CNCCN3CCOCC3)c(C(F)(F)F)c2)cc1C#Cc1cnc2cccnn12,-7.32% (active),41.2%,26.5%,19%,51.4%,22.8%,17.2%,-1.13% (active),10.1%,4.38% (active),-15.7% (active),-12.8% (active),13.3%,33.5%,25.1%,57.7%,10.6%,21.6%,-13.3% (active),5.66% (active)
CC1=C(C)C(=O)C(Nc2cccc(C)c2)=C(Br)C1=O,117%,68.7%,96.9%,80.2%,152%,95.7%,99.3%,95.5%,16.5%,-29.9% (active),69.3%,35.8%,95.7%,128%,69.3%,85.7%,84.5%,110%,96.1%,98.1%
COc1ccc2[nH]cc(/C=N/Nc3ccnc4cc(Cl)ccc34)c2c1,-83.6% (active),-96.5% (active),-100% (active),-100% (active),-96.5% (active),-100% (active),-99.9% (active),-98.6% (active),-42.8% (active),-48.4% (active),-27.1% (active),-62.8% (active),-70% (active),-100% (active),-100% (active),-95.6% (active),-94.6% (active),-82.1% (active),-49.6% (active),-60.4% (active)
CN1CCN(c2ccc(Nc3nc(NCCCNS(=O)(=O)c4ccc(Cl)cc4)c4sccc4n3)cc2)CC1,-9.34% (active),50.8%,36.7%,-58.9% (active),9.93% (active),6.32% (active),10.8%,19.7%,13%,4.92% (active),5.77% (active),4.97% (active),17%,39.5%,-0.0486% (active),54.1%,25.9%,-6.9% (active),20.2%,47.7%
Cn1c(SCC(=O)c2ccco2)nc2ccccc2c1=O,106%,55.2%,105%,68.7%,146%,101%,74.7%,144%,98.8%,96%,91.5%,93.4%,101%,111%,95.5%,107%,86.1%,107%,104%,105%
CC(C)=CCC[C@](C)(O)[C@H]1CC[C@]2(C)[C@@H]1CC[C@@H]1[C@@]3(C)CC[C@H](N)C(C)(C)[C@@H]3CC[C@]12C,109%,73.4%,96.1%,77.1%,127%,91.7%,67.8%,106%,0.154% (active),4.46% (active),-24.4% (active),-9.63% (active),98.1%,108%,97.5%,104%,93.3%,107%,94.6%,88.9%
